# Screens (PubChem BioAssay)
# Rac1 wt GTP bind – wildtype Rac1 GTP binding modulators, primary screen, biochemical, GST-Rac1 beads, flow cytometry, multiplex; fluorescent GTP binding; actives lie on both sides; 0 = cold GTP competed, 100 = untreated; GTP binding activity (% of control), % at 10 µM; actives 0.27% (n = 190,000);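 active = GTP binding activity at least 20 points away from the 100% control level, either lower or higher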
# Rac1 mut GTP – GTP binding modulators of activated mutant Rac1, primary screen, biochemical, bead-based flow cytometry, multiplex, fluorescent GTP; Ras-related C3 botulinum toxin substrate 1 (Homo sapiens), P63000; actives 0.11% (n = 190,000); percent activity (GTP binding), % at 10 µM; GST-Rac1 activated beads; actives lie on both sides; 100% means binding = to untreated wells;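 active = GTP binding at least 20 percentage points away from the 100% baseline, in either direction, so actives lie on both sides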
# HRas wt GTP bind – modulators of GTP binding to HRas wildtype, primary screen, biochemical, bead-based flow cytometry, multiplex | GTPase HRas (Homo sapiens), P01112 | GST-Ras wt beads, Bodipy-FL-GTP binding; actives lie on both sides | GTP binding activity, % at 10 µM | actives 0.14% (n = 190,000) | AID 759, 2007;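 active = GTP binding activity at least 20% away from the 100% baseline, either lowered as inhibitor or raised as activator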
# Target sequence (P01112 whole entry, looked up): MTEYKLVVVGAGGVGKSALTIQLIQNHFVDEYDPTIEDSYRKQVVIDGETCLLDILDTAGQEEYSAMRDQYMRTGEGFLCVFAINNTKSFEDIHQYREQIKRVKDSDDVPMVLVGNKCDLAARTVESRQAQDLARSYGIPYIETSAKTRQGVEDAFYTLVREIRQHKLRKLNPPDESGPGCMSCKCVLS
# Rab7 wt modul – modulators of GTP binding to Rab7, primary screen, biochemical, wildtype, multiplex bead flow cytometry. Rab7 GTPase wild type (dog), Bodipy-FL-GTP binding. GST-Rab7 beads, fluorescent GTP binding; actives lie on both sides; untreated = 100%, excess cold GTP = 0%. GTP binding activity (percent of control), % at 10 µM. actives 0.055% (n = 190,000);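 active = fluorescent GTP binding to Rab7 beads changed by at least 20 points from the 100% baseline, either direction, mostly lower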;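 note: median green fluorescence of bound Bodipy-FL-GTP per Rab7 bead population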
# Cdc42 wt GTP – modulators of GTP binding to wildtype Cdc42, primary screen, biochemical, multiplex bead flow cytometry, Bodipy-GTP. percent activity (GTP binding), % at 10 µM. GST-Cdc42 beads; actives lie on both sides. Cell division control protein 42 homolog (Homo sapiens), P60953. actives 0.2% (n = 190,000);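 active = percent activity GTP binding at least 20 points away from the 100% baseline, either down as inhibitor or up as activator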;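 note: median bead fluorescence of bound Bodipy-FL-GTP at 100 nM; below 100% means less GTP binding so inhibitor and above means activator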
# Target sequence (P60953 whole entry, looked up): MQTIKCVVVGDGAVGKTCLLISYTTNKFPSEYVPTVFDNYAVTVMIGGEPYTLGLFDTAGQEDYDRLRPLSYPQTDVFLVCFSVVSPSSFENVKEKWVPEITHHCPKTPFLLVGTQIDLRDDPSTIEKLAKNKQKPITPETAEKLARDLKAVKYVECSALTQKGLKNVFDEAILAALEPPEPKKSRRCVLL
# Rab2A wt mod – modulators of GTP binding to Rab2A wildtype, primary screen, biochemical, dog, bead-based flow cytometry, multiplex; actives 0.19% (n = 190,000); GST-Rab2 wt beads, Bodipy-GTP binding; Ras-related protein Rab-2A (Canis lupus familiaris), P61105; GTP binding activity, % at 10 µM;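 active = GTP binding activity at least 20 points away from 100%, either lowered or raised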
# Numbers stand for hits; – = inactive; · = no result given; [ ] = dose if it differs, or a comment. Compounds with a hit are over-represented: about 0.38% of the library has one in this group of screens.
SMILES,Rac1 wt GTP bind,Rac1 mut GTP,HRas wt GTP bind,Rab7 wt modul,Cdc42 wt GTP,Rab2A wt mod
CC(C)CC(=O)O/N=C1\C(=O)N(Cc2ccc(Cl)cc2)c2ccc([N+](=O)[O-])cc21,–,–,–,–,–,–
CCOc1ccccc1C1C(C(=O)OC)=C(N)OC2=C1C(=O)CCC2 (stereo unspecified),133.0[activator],–,–,–,125.0[activator],–
COc1ccc(OCCN2C(=O)c3ccccc3C2=O)cc1,127[activator],–,–,–,–,–
COc1ccc(NC(=O)CSc2ccc3nnc(-c4cccnc4)n3n2)c(OC)c1,79.0,–,–,–,–,–
CCOC(=O)c1ccccc1NC(=O)Cn1c(-c2nonc2N)nc2ccccc21,–,–,–,–,–,–
COc1ccc(-n2c(NC(=O)c3ccc(Br)o3)c(C#N)c3nc4ccccc4nc32)cc1,79,79,–,–,77,79
Cc1c(C(=O)N/N=C/c2ccc(O)c(Br)c2)sc(N)c1C#N,76,–,–,–,–,79
Clc1cccc(Cl)c1COc1ccccc1CNn1cnnc1,–,–,–,–,–,–
Cc1c(CCC(=O)O)c(=O)oc2cc(O)ccc12,–,–,–,–,–,–
Cc1ccccc1C1NC(=S)NC2=C1C(=O)CCC2 (stereo unspecified),–,–,–,–,–,–
Cn1nnc(NC(=S)NC(=O)c2ccc(-c3ccc(Br)cc3)o2)n1,76,–,–,–,–,–
Cc1cccc2sc(NNC(=O)c3cc(=O)c4ccccc4o3)nc12,–,74.0,–,–,77.0,–
COc1cc(/C=N/NC(=O)CN(Cc2ccccc2)S(=O)(=O)c2ccc3c(c2)OCCO3)ccc1O,78.0,–,–,–,–,78.0
CC1=NN(c2ccc(Cl)c(C(=O)O)c2)C(=O)/C1=C\c1ccc(-c2ccc(C(=O)O)cc2)o1,–,–,–,–,–,–
O=C(Nn1c(O)c(C=C2N=c3ccccc3=N2)sc1=S)c1ccc(Cl)cc1,–,–,–,–,–,–
COc1cc(NS(=O)(=O)c2ccc(NC(=O)/C=C/c3cccc([N+](=O)[O-])c3)cc2)ncn1,79,–,–,–,–,–
CN1CCc2nc3ccc(Cl)cc3c(-c3ccccc3Cl)c2C1,–,–,–,–,79,–
C=C(C)COc1ccc(-c2n[nH]c(C)c2-c2ccc(Br)cc2)c(O)c1,79.0,–,–,–,–,–
CCCC(=O)c1cc2c(cc1NC(=O)c1ccccc1F)OCCO2,–,–,–,–,–,–
CC1CN(C(=O)c2cccc(S(=O)(=O)Nc3cc(Cl)ccc3Cl)c2)CC(C)O1 (stereo unspecified),72,–,–,–,79,78
O=[N+]([O-])c1ccc2ccn(C3OCC(O)C(O)C3O)c2c1 (stereo unspecified),–,–,–,–,–,–
CCN1C(c2ccccc2)=C(c2ccccc2)S/C1=C/C=C1\SC(=S)N(C)C1=O,71.0,69.0,66.0,72.0,67.0,71.0
Cc1cc(C)cc(OCC(=O)Nc2nonc2NC(=O)COc2cc(C)cc(C)c2)c1,–,–,–,–,–,–
CCn1c(SCC(=O)O)nnc1-c1cc2c(C)nn(-c3ccccc3)c2s1,79,–,–,–,–,–
Cc1cc(NS(=O)(=O)c2ccc(Nc3nc(-c4ccc(C)c(C)c4)cs3)cc2)no1,–,–,–,–,–,–
SMILES,Rac1 wt GTP bind,Rac1 mut GTP,HRas wt GTP bind,Rab7 wt modul,Cdc42 wt GTP,Rab2A wt mod
CC1(C)Cc2c(sc(NC(=S)NC(=O)c3ccccc3)c2C(=O)O)CO1,70,63,67,·,·,69
CCOc1ccc(C(CC(=O)O)NC(=O)c2sc3ccccc3c2Cl)cc1 (stereo unspecified),–,–,–,–,–,–
Cc1c(CCC(=O)O)c(=O)oc2cc3occ(-c4ccc(F)cc4)c3cc12,68,–,–,–,–,–
COc1cccc(-n2nnc3c(=O)n(CC(=O)N4CCCc5ccccc54)cnc32)c1,–,–,–,–,–,–
COc1cc(/C=N/NC(=O)CN(Cc2ccco2)S(=O)(=O)c2ccccc2)ccc1O,77.0,–,–,–,–,–
NS(=O)(=O)c1ccc(CCN2C(=O)/C(=C\c3ccc(Cl)cc3)SC2=S)cc1,77,–,–,–,–,–
Cc1ccc(S(=O)(=O)N2CCOCC2)cc1NC(=O)COC(=O)c1ccccc1OCc1c(C)noc1C,–,–,–,–,–,–
CCn1cc(C(=O)OCC(=O)c2cc(C)n(-c3cccc(C(F)(F)F)c3)c2C)c(=O)c2ccc(C)nc21,70,74,–,–,79,72
Cc1nnc2ccc(-c3ccc(NC(=O)c4ccco4)cc3)nn12,75,–,–,–,–,–
COC(=O)c1cccc(C(=O)N2CCCC(C(=O)c3cc(F)ccc3F)C2)c1 (stereo unspecified),–,–,–,–,–,–
CC1(C)Cc2c(sc3c2C2=NCCN2C=N3)CS1,123[activator],–,–,–,–,–
O=C(NCc1ccc2c(c1)OCO2)c1ccc(CSCc2cccc(Cl)c2)o1,–,–,–,–,79,–
CCOC(=O)c1ccc(NC(=O)c2ccccc2[N+](=O)[O-])cc1,–,–,–,–,–,–
O=c1c2ccccc2nc2c3ccccc3cnn12,65,–,77,–,78,77
CC1=C(Cl)C2=NS(=O)(=O)CCN2C=C1Cl,–,–,–,–,–,–
COc1ccc(C(=O)c2c(O)cc(-c3ccc(OC)cc3)oc2=O)cc1,137[activator],–,–,125[activator],–,–
Cc1cccc(NC(=O)CSc2nc3c([nH]c4ccccc43)c(=O)n2C)c1,–,–,–,–,–,–
O=C(O)c1ccccc1CSc1ncccc1C(=O)O,–,–,–,–,–,–
CS(=O)(=O)N(Cc1ccccc1)c1ccc(C(=O)Nc2cccnc2)cc1,–,–,–,–,–,–
Nc1nonc1-c1nc2ccccc2n1CC(=O)N/N=C/c1ccc(-c2ccccc2C(=O)O)o1,77,–,–,–,–,–
CCCCC(=O)Nc1sc2c(c1C#N)CC(C)(C)OC2,–,–,–,–,–,–
